Assay in all cases: MAPPIT interaction score (arbitrary units); higher = stronger binary interaction signal, active = hit call of the paper
For one test, the target named is Coprox. The note with it: MAPPIT configuration: N-N; pair source set: RRS.
The target in the next test is Cdlc2. The note with it: MAPPIT configuration: N-N; pair source set: Finley_Y2H.
The target in another test is Cdc5. Particulars: MAPPIT configuration: N-N; pair source set: DPIM.
The target in another test is Chd64. Particulars: MAPPIT configuration: N-N; pair source set: RRS.
A further test concerns the target Cdc50. The note with it: MAPPIT configuration: N-N; pair source set: DPIM.
The target of a further test is CkIIalpha-i3. The note with it: MAPPIT configuration: N-C; pair source set: screen_3.
Another test deals with Cnb. The note with it: pair source set: Lit-BM-16.
In a further test the target is Cp190. Particulars: MAPPIT configuration: N-N; pair source set: Lit-BM-16.
For a further test, the target named is mod(mdg4). Particulars: pair source set: Lit-BM-16.

A number with no mark means an inactive call.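 Rule for the calls: active = MAPPIT score above the 99th percentile of random reference set scores in the same batch; inactive = at or below it.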

In the supplement of paper PMC10105736 one finds MAPPIT interaction score data, which are given here for nine molecules.
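Note: HEK293T cells with Epo stimulation, STAT-responsive firefly luciferase reporter, fold induction versus unstimulated cells divided by the larger fold induction of two negative controls lacking either bait or prey.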

B1: Ilp6 (protein)
chain: MVLKVPTSKVLLVLATLFAVAAMISSWMPQVAASPLAPTEYEQRRMMCSTGLSDVIQKICVSGTVALGDVFPNSFGKRRKRDLQNVTDLCCKSGGCTYRELLQYCKG
In the case of B1, in the test with Coprox, the MAPPIT interaction score is -0.378.

B2: Acp62F (protein)
chain: MTDMWSLKICACLGLLLLFKPIDSMGWQGPKVDCTANGTQTECPVACPETCEYSGNGPCVKMCGAPCVCKPGYVINERIPACVLRSDCPKDVVRKEDMLLGVSNFKCFSRNYNCS
Consider B2, for which the MAPPIT interaction score with Cdlc2 is 2.6.

B3: LTV1 (protein)
chain: MVKGKKPYIDRKKAVTFHLVHRSQHDPLVTDENAPQRVLLEAAARQQKPKDPEPPTDPAQRQEELKKFGIHFDDDYDYMQHLKKRENDVVWEFMENPNQARKQKVQDSEKPGPAPKLMLPSSVFASEFEESEGMLNKAAPQTLRLDWDPDVVAALDSDCENEELEDDFVIQAMAEGDSDDEEWDDEDGEEQSDMDFDSDDLNEDENEDELMDRLAPLMRERRFDDEEVKSRFTEYSMSSSVIRRNEQLSLLDDRFEKFYATYDDPELGDLALEDIEGNWHQKHPVVMQCFQEFKKKDKGIEYNKEWDRERIEKYRNVVEGEEDPTEELVEYEVDDPKQKKWDCESILSTYSNIYNHPKVIDEPRRSRRSSASTNPAPIQIDPKTGLPTNVLRGGVDGQLTAKALANLADESPAATGPKSLCAKSVLSTLSVLSIRPKDETHEEKKERKRLLKDYRNERRIEKKANTEAFKEEKKRQTHVKINQRTNQQGASIV
Regarding B3, in the test with Cdc5, the MAPPIT interaction score is 1.03.

B4: GstS1 (protein)
chain: MADEAQAPPAEGAPPAEGEAPPPAEGAEGAVEGGEAAPPAEPAEPIKHSYTLFYFNVKALAEPLRYLFAYGNQEYEDVRVTRDEWPALKPTMPMGQMPVLEVDGKRVHQSISMARFLAKTVGLCGATPWEDLQIDIVVDTINDFRLKIAVVSYEPEDEIKEKKLVTLNAEVIPFYLEKLEQTVKDNDGHLALGKLTWADVYFAGITDYMNYMVKRDLLEPYPALRGVVDAVNALEPIKAWIEKRPVTEV
Take B4: in the test with Chd64, the MAPPIT interaction score is 0.058.

B5: CaBP1 (protein)
chain: MRQLASILLLAFVVGSVSAFYSPSDGVVELTPSNFDREVLKDDAIWVVEFYAPWCGHCQSLVPEYKKLAKALKGVVKVGSVNADADSTLSGQFGVRGFPTIKIFGANKKSPTDYNGQRTAKAIAEAALAEVKKKVQGVLGGGGGSSSGGSGSSSGDDVIELTEDNFDKLVLNSDDIWLVEFFAPWCGHCKNLAPEWAKAAKELKGKVKLGALDATAHQSKAAEYNVRGYPTIKFFPAGSKRASDAQEYDGGRTASDIVSWASDKHVANVPAPELIEIINESTFETACEGKPLCVVSVLPHILDCDAKCRNKFLDTLRTLGEKFKQKQWGWAWAEGGQQLALEESLEVGGFGYPAMAVVNFKKMKFSVLKGSFSKDGINEFLRDISYGRGHTAPVRGAKKPAIVSVDPWDGKDGQLPTEEDIDLSDIDLDKDEL
For the molecule B5, the MAPPIT interaction score in the test with Cdc50 is 0.0074.

B6: Timp (protein)
chain: MDLRKHLGLLTLLLVAVFAFYGRPADACSCMPSHPQTHFAQADYVVQLRVLRKSDTIEPGRTTYKVHIKRTYKATSEARRMLRDGRLSTPQDDAMCGINLDLGKVYIVAGRMPTLNICSYYKEYTRMTITERHGFSGGYAKATNCTVTPCFGERCFKGRNYADTCKWSPFGKCETNYSACMPHKVQTVNGVISRCRWRRTQLYRKCMSNP
Take B6: the MAPPIT interaction score in the test with CkIIalpha-i3 was 0.0292.

B7: Cpr47Eg (protein)
chain: MKFFIAFACLLAVALANEDANVLRAEQQVNVDGFAYAVELDNSVNVQQKGDLNGEEWVVKGSQSWTSPENVPVSIQYIADANGYQVVSANPPLPTPPPIPEAIQRSLEYIAAHPPSQ
In the case of B7, the MAPPIT interaction score was 1.11 with Cnb (MAPPIT configuration: N-C) and -0.0471 in the test with Cnb (MAPPIT configuration: N-N).

B8: su(Hw) (protein)
chain: MSASKEGKEKKGKLLGVENISPPKDKRPATRMKLLNDVGAGEDSEASTTTTTSRTPSNKQEKRGSVAGSRIKILNEEILGTPKTEKRGATKSTAPAASTVKILNEKKTPSATVTAVETTKIKTSPSKRKKMEHYVLQAVKSENTKADTTVTVVTEEDDTIDFILADDEEVVPGRIENNNGQEIVVTEDDEDLGEDGDEDGEDSSGKGNSSQTKIKEIVEHVCGKCYKTFRRVQSLKKHLEFCRYDSGYHLRKADMLKNLEKIEKDAVVMEKKDICFCCSESYDTFHLGHINCPDCPKSFKTQTSYERHIFITHSEFSDFPCSICNANLRSEALLALHEEQHKSRGKPYACKICGKDFTRSYHLKRHQKYSSCSSNETDTMSCKVCDRVFYRLDNLRSHLKQHLGTQVVKKPEYMCHTCKNCFYSLSTLNIHIRTHTGEKPFDCDLCDKKFSALVALKKHRRYHTGEKPYSCTVCNQAFAVKEVLNRHMKRHTGERPHKCDECGKSFIQATQLRTHSKTHIRPFPCEQCDEKFKTEKQLERHVKTHSRTKRPVFSCAECKRNFRTPALLKEHMDEGKHSPKQQRSSMRSAVKIMERTDCAICDKNFDSSDTLRRHIRTVHECDPDDIFGVEPHPSKRAKKDIESEEVVPVALNTSAGSLISSQTDGNGVVVREFLVDEGDGAAQTITLENETYTILPLDGAIEGEQLTDEAGVKPEAKKEEAQVSPVVKKEQRKSLAASLAAAIADNLEESCSEDDFSGEILTEEDIKLKENVGKLIDMLVDPPILKKYGWPNAPEETVLCKVIENCGHDLTKGGENYAELDYGSRMREYCKLLFTVVIHNDSIKSLLNNFPIDDVIEYVLGDEDQDEGGLDKDNESHSGDEEAVSVTGETKTNEIREKPEKKEVSAKSEKKEIVGKAVDKDNSEEVVRENKKKPVGEQEKA
In the case of B8, the MAPPIT interaction score with Cp190 was 0.105; with mod(mdg4) (MAPPIT configuration: N-C), 2.52; with mod(mdg4) (MAPPIT configuration: N-N), 0.317.

B9: RpS13 (protein)
chain: MGRMHAPGKGISQSALPYRRTVPSWLKLNADDVKEQIKKLGKKGLTPSKIGIILRDSHGVAQVRFVNGNKILRIMKSVGLKPDIPEDLYHMIKKAVAIRKHLERNRKDKDGKFRLILVESRIHRLARYYKTKSVLPPNWKYESSTASALVA
With B9, in the test with Cnb (MAPPIT configuration: N-N), the MAPPIT interaction score was 0.219.
